From PubChem BioAssay (NCI) come the findings set out here.

The panel holds about 79,000 compounds, 15% with a hit somewhere; the sample as a whole holds those more often. Unmarked numbers belong to inactive results. Active and inactive are the calls of the source. Cut-off read from the data, not from the text of the source: active = growth inhibition above about 70%; inactive = the rest.

Test [1] can be described thus: NCI Yeast Anticancer Drug Screen. Data for the rad50 strain (AID 155).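 Note: 0% = growth of vehicle-only cultures of the same strain.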 The note with it: S. cerevisiae rad50 strain growth inhibition; at 50.0 µM; hits give high values. The method, boiled down:
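Cells are treated with compound, grown, and their growth is then scored against vehicle-only cultures of the same repair-deficient yeast strain.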

The nature of test [2]: NCI Yeast Anticancer Drug Screen. Data for the mec2-1 strain (AID 157). The note with it: S. cerevisiae mec2-1 strain, at 50.0 µM, hits give high values. The method, boiled down:
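Test agents were screened against the mec2-1 yeast strain, with defined DNA repair or cell cycle alteration. Growth was scored as inhibition against vehicle-only controls.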

Test [3] can be described thus: NCI Yeast Anticancer Drug Screen. Data for the sgs1 mgt1 strain (AID 161).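 Note: 0% = growth of cultures given vehicle only.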 The note with it: S. cerevisiae sgs1 mgt1 strain, at 50.0 µM, hits give high values. The method, boiled down:
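Inhibition of yeast growth, normalised to vehicle-treated controls, is reported for a strain bearing genetic alterations in DNA damage repair.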

Test [4] can be described thus: NCI Yeast Anticancer Drug Screen. Data for the cln2 rad14 strain (AID 165).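 Note: 0% = growth equal to vehicle treated cultures.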 Conditions: S. cerevisiae cln2 rad14 strain, at 50.0 µM, hits give high values. The method in brief:
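Growth of compound-exposed yeast (cln2 rad14 genotype) measured and expressed as inhibition relative to vehicle.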

Test [5] can be described thus: NCI Yeast Anticancer Drug Screen. Data for the bub3 strain (AID 167). Conditions: S. cerevisiae bub3 mutant strain, at 50.0 µM, hits give high values. The method, boiled down: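 Part of a panel of yeast mutants defective in DNA damage repair or cell cycle regulation. Each strain is grown with compound, and inhibition is calculated relative to solvent-treated cultures.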

A short description of test [6]: NCI Yeast Anticancer Drug Screen. Data for the mlh1 rad18 strain (AID 175). Conditions: S. cerevisiae mlh1 rad18 strain growth inhibition; at 50.0 µM; hits give high values. The method, boiled down:
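In this whole-cell yeast screen, a strain with altered DNA damage repair is challenged with compound, and its growth is measured against matched vehicle-treated controls.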

With `CC(=O)C(C(c1ccccc1)N1CCOCC1)N1CCOCC1` (stereo unspecified), the growth inhibition is 12.1% in test [1]; -0.8% in test [2]; -24% in test [3]; 1.15% in test [4]; -23.2% in test [5]; 6.25% in test [6].

As to `O=C(O)Cc1ccc(OCCCCCOc2ccc(CC(=O)O)cc2)cc1`, the growth inhibition was 6.05% in test [1]; 0.25% in test [2]; 20.6% in test [3]; -49.9% in test [4]; -12% in test [5]; 4.35% in test [6].

For the molecule `COC(=O)C12OCC34C(CC(C(C)=O)C(C)(CC(=O)O)C3C(O)C1O)OC(=O)C(OC(=O)/C=C(\C)C(C)C)C24` (stereo unspecified), the growth inhibition in test [1] was 10%; in test [2] it was 21.3%; in test [3] it was 0.15%; in test [4] it was 9%; in test [5] it was 7.6%; in test [6] it was 6.95%.

With `CN1c2ccccc2SC1(C)CCC(=O)O` (stereo unspecified), the growth inhibition in test [1] was 21.5%; in test [2], 35.9%; in test [3], 37.6%; in test [4], 6%; in test [5], 29.6%; in test [6], 7.65%.

For `O=C1NC(=O)[C@H]2C[C@H]3C(=O)NC(=O)[C@H]3[C@@H]12`, the growth inhibition is -0.7% in test [1]; 2.75% in test [2]; -6.9% in test [3]; -11.3% in test [4]; 3.8% in test [5]; 7.15% in test [6].

`CC(N)C(O)C(C)C(=O)O` (stereo unspecified): the growth inhibition in test [1] is 20.8%; in test [2], 9.5%; in test [3], 41.8%; in test [4], 44.5%; in test [5], 35%; in test [6], 7.35%.

In the case of `Cc1c2oc3c(C)ccc(C(=O)NCCc4ccco4)c3nc-2c(C(=O)NCCc2ccco2)c(N)c1=O`, the growth inhibition in test [1] is 39.5%; in test [2], 7.85%; in test [3], 12.8%; in test [4], 15.7%; in test [5], 0.75%; in test [6], 44.4%.

For `CC1(C)[C@H](C(=O)O)CC[C@]1(C)C(=O)O`, the growth inhibition in test [1] is 9.9%; in test [2], -13.1%; in test [3] it was 1.05%; in test [4], 19.2%; in test [5], -0.7%; in test [6], 11.4%.

Consider `NC(=O)N/N=C(\c1ccccc1)C1CCCCc2ccccc21` (stereo unspecified), for which the growth inhibition was 48.5% in test [1]; 20.6% in test [2]; 33.2% in test [3]; 9.95% in test [4]; 43% in test [5]; 48% in test [6].

Regarding `Cc1ccc2c(c1)C1(c3ccc(Cl)c(Cl)c3)Oc3ccc(C)cc3C(c3ccc(Cl)c(Cl)c3)(O2)O1`, the growth inhibition is 4.1% in test [1]; 5.15% in test [2]; -6.7% in test [3]; 2.15% in test [4]; 3.65% in test [5]; -3% in test [6].

For `CCC(=O)n1ncc2ccc([N+](=O)[O-])cc21`, the growth inhibition in test [1] was 3.45%; in test [2] it was 5.15%; in test [3], -2.8%; in test [4], -105%; in test [5], -4.45%; in test [6], -7.5%.

Consider `C=C(Cl)C(Cl)(CBr)CCC(Cl)C(C)C` (stereo unspecified), for which the growth inhibition in test [1] is 65%; in test [2], 15.5%; in test [3] it was 85.2% (active); in test [4], 73.7% (active); in test [5], 75.6% (active); in test [6] it was 72% (active).

Take `COC(=O)/C(=C/C=C/c1ccccc1)N=[N+]=[N-]`: the growth inhibition is -20.5% in test [1]; 7.5% in test [2]; -12% in test [3]; -11.6% in test [4]; 3.2% in test [5]; -10.1% in test [6].

As to `CN(CC(=O)O)Cc1ccccc1`, the growth inhibition in test [1] was 9.5%; in test [2], 19.4%; in test [3] it was 10.5%; in test [4], -13.9%; in test [5] it was 9.35%; in test [6], 3.3%.

With `O=C(/C=C/C(=O)NCc1ccccc1)NCc1ccccc1`, the growth inhibition in test [1] is -0.2%; in test [2], 0.4%; in test [3] it was 16.9%; in test [4], -11.1%; in test [5], 4.7%; in test [6], -5.95%.

Turning to `O=C(NC(NC(NC(=O)c1ccc([N+](=O)[O-])cc1)c1ccc([N+](=O)[O-])cc1)c1ccc([N+](=O)[O-])cc1)c1ccc([N+](=O)[O-])cc1` (stereo unspecified), the growth inhibition in test [1] was 3.35%; in test [2] it was -10.4%; in test [3], 1.65%; in test [4], -24.9%; in test [5], -5.3%; in test [6], -7.95%.

Take `S=C(SSSC(=S)N(C1CCCCC1)C1CCCCC1)N(C1CCCCC1)C1CCCCC1`: the growth inhibition is 1.5% in test [1]; 3.7% in test [2]; 10.1% in test [3]; 1.45% in test [4]; -5.9% in test [5]; 17.2% in test [6].

On to `NC(=S)N/N=C/c1ncccc1N`, for which the growth inhibition in test [1] was 14.8%; in test [2], 50.6%; in test [3], 39.2%; in test [4] it was 35%; in test [5] it was 34.9%; in test [6], -21.7%.

Regarding `O=S(=O)(Cc1c(Cl)c(Cl)c(Cl)c(Cl)c1Cl)c1ccc(Cl)cc1`, the growth inhibition in test [1] was 1.2%; in test [2], -0.6%; in test [3] it was -1.25%; in test [4], -17.8%; in test [5] it was 2.4%; in test [6], -2.4%.

As for `O=CNC1CCCCC1c1ccc(C2CCCCC2NC=O)cc1` (stereo unspecified), the growth inhibition in test [1] is -12.1%; in test [2] it was 9.1%; in test [3], -2.35%; in test [4] it was -1.55%; in test [5] it was 6.2%; in test [6], 22.8%.

As to `CC1=CC(=O)C(C(C)C)CC1` (stereo unspecified), the growth inhibition in test [1] was 1.1%; in test [2] it was -1.05%; in test [3], -11.1%; in test [4] it was -43%; in test [5] it was -7.75%; in test [6] it was -0.35%.
